Bioassay records: PubChem, several laboratories
A selection: hits, their analogues and other compounds. The true share with any hit is near 0.51%.
E coli growth-1 – E. coli growth inhibition, primary screen, OD600; Escherichia coli growth, 23 h; active compounds read low; OD600 absorbance (concentration not given with the values); 330,000 compounds, 0.21% hits; AID 1053175, 2014;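 active = OD600 absorbance below the run mean of sample wells minus 3.6 SD, in any replicate, cut at about 0.56 in these data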
E coli growth-2 – E. coli V3065 growth inhibition, primary screen, counter-screen for AddAB inhibitor project, absorbance, OD600 | 18 h | inhibition, % at 11.9 µM | 330,000 compounds, 0.27% hits;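 active = inhibition above the campaign's mean inhibition across all tested compounds plus 3 SD, cut at about 9.9% in these data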;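 note: uninfected addAB+ strain grown without phage in ampicillin broth; 0% = DMSO wells and 100% = ciprofloxacin 0.95 µg/ml wells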
phage Ecoli inh – growth loss of phage-infected E. coli, primary screen, RecBCD inhibitor project, absorbance, with phage, HTS; AID 651602, 2012; inhibition, % at 11.9 µM; 360,000 compounds, 0.26% hits; in the data active = inhibition above about 11%
Tat transport – E. coli Tat export inhibitors, primary screen, MC4100, TorA-mCherry reporter, fluorescence, single point; inhibition, % at 10 µM; 340,000 compounds, 0.036% hits;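 active = mean replicate inhibition at least 50% and at least half of replicates individually reaching 50%; inconclusive = only one of the two criteria met; inactive = neither criterion met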;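 note: exported cargo escapes ClpAP degradation while cytoplasmic cargo is degraded and loses fluorescence; 0% = median of neutral control wells and 100% = median of NaSCN control wells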
AddAB inh – growth inhibition of E. coli expressing H. pylori AddAB, primary screen, AddAB inhibitor project, absorbance | 330,000 compounds, 0.29% hits | inhibition, % at 11.9 µM | AID 435030, 2010; in the data active = inhibition above about 12%;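 note: 0% = vehicle wells of infected cells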
RecBCD conf – growth loss of phage-infected RecBCD+ E. coli, confirmation, RecBCD inhibitor project, absorbance, E. coli V66, T4 gene 2 phage; shares compounds with phage Ecoli inh; E. coli V66 + T4 2- phage, growth OD; inhibition, % at 11.9 µM; 890 compounds, 45% hits;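 active = mean inhibition over triplicates exceeding the hit threshold derived in the original primary screen, cut at about 11% in these data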
Ecoli viability – E. coli viability inhibition, counter-screen for RecBCD inhibitor project, absorbance, high throughput; shares compounds with phage Ecoli inh; absorbance (OD) growth; inhibition, % at 11.9 µM; 890 compounds, 29% hits; AID 651983, 2013; in the data active = inhibition above about 20%;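 note: E. coli strain V66 grown with compound alone and no phage infection; 0% = bacteria with DMSO vehicle only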
AddAB phage OD – growth loss of phage-infected AddAB-carrying E. coli, confirmation, counter-screen for RecBCD inhibitor project, absorbance, E. coli V3065, T4 phage | 890 compounds, 45% hits | inhibition, % at 11.9 µM | shares compounds with phage Ecoli inh | E. coli expressing H. pylori AddAB + T4 phage, OD growth; gene 2 mutant T4, recBCD-deleted host | AID 651984, 2013;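 active = mean inhibition above the solvent-only control wells' mean plus 3 SD, cut at about 22% in these data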;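 note: higher means less bacterial growth from phage killing when AddAB is blocked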
Starred values were filed as active, the others as inactive; ? = inconclusive; nt = no result given.

SMILES	E coli growth-1	E coli growth-2	phage Ecoli inh	Tat transport	AddAB inh	RecBCD conf	Ecoli viability	AddAB phage OD
CCCC(=O)NC(c1cccc([N+](=O)[O-])c1)c1ccc2cccnc2c1O (configuration not stated)	nt	nt	23*	nt	nt	16*	20*	26*
C=Cc1cnc([N+](=O)[O-])n1C	nt	nt	29*	nt	nt	19*	21*	97*
O=C1c2ccccc2C(=O)c2c(O)c(O)cc(O)c21	0.66	15*	12*	-3	11	6	9	8
Fc1ccc(NC(=S)NCc2ccccc2)cc1	0.65	1	3	14	2	nt	nt	nt
O=c1c(O)c(-c2ccccc2)oc2cc(O)cc(O)c12	0.69	3	7	7	6	nt	nt	nt
Nc1nc2cc(Br)ccc2o1	0.65	nt	14*	-16	nt	11*	11	28*
CCC(C)C(CNC(CNC)C(C)C)NCC(C)c1ccc(CC(C)C)cc1 (configuration not stated)	0.63	nt	nt	nt	nt	nt	nt	nt
CCN(CC)c1ccc(C(=C2C=CC(=[N+](CC)CC)C=C2)c2ccccc2)cc1	nt	nt	79*	64*	nt	73*	80*	83*
COc1ccc(C2CC(=O)C=C(c3ccc4c(c3)OCCO4)C2)cc1 (configuration not stated)	0.7	nt	nt	nt	nt	nt	nt	nt
COC(=O)c1cccc(C23CC4(C2)C(CN(Cc2ccc(C(F)(F)F)cc2)C4c2ccccc2)C3c2ccccc2)c1 (configuration not stated)	0.7	nt	nt	nt	nt	nt	nt	nt
CC1Cc2ccccc2N1C(=O)CCn1c(=O)oc2ccccc21 (configuration not stated)	0.66	0	99*	10	-1	-7	-7	-2
O=C(Nc1cc(Cl)ccc1O)c1snnc1-c1ccccc1	0.61	9.8*	14*	13	11	5	8	4
CCC(NC(=O)c1c(C)c(-c2ccccc2)nc2ccccc12)c1ccccc1 (configuration not stated)	0.71	nt	nt	nt	nt	nt	nt	nt
NC1C(O)OC(CO)C(O)C1O (configuration not stated)	0.67	nt	nt	nt	nt	nt	nt	nt
CN(C(=O)c1cc(COc2ccc(F)c(F)c2)on1)C1CCOC1 (configuration not stated)	0.65	0	11*	-6	-11	-1	-1	4
COC(=O)C1=C(C(=O)OC)C2N(Cc3ccccc3)c3ccccc3[C@@]23CC(C(=O)OC)N(C(=O)NC2CCCCC2)C3=N1 (some centres not stated)	0.73	nt	nt	nt	nt	nt	nt	nt
Cc1nnsc1C(=O)NNc1ccc(Cl)cc1	0.67	0	0	3	0	nt	nt	nt
CNC(=O)c1[nH]cnc1C(=O)NC(CC(C)C)C(=O)OCc1ccccc1 (configuration not stated)	0.67	nt	nt	nt	nt	nt	nt	nt
CC(=O)OC1C(=O)[C@@]2(C)C(O)CC3OC[C@@]3(OC(C)=O)C2C(OC(=O)c2ccccc2)[C@]2(O)CC(OC(=O)C(O)C(NC(=O)c3ccccc3)c3ccccc3)C(C)=C1C2(C)C (some centres not stated)	0.68	nt	nt	nt	nt	nt	nt	nt
Cn1cc(S(=O)(=O)N2CCC(C(N)=O)CC2)c(=O)n(C)c1=O	0.72	1	94*	-2	1	0	1	-2
Cn1cnc([N+](=O)[O-])c1Sc1ncnc2nc[nH]c12	0.7	1	2	-2	2	nt	nt	nt
O=Nc1nc2ncccn2c1-c1ccccc1	nt	nt	15*	4	nt	8	16	95*
NCC[C@H](O)C(=O)N[C@@H]1C[C@H](N)[C@@H](O[C@H]2O[C@H](CN)[C@@H](O)[C@H](O)[C@H]2O)[C@H](O)[C@H]1O[C@H]1O[C@H](CO)[C@@H](O)[C@H](N)[C@H]1O	nt	nt	100*	126*	nt	100*	100*	101*
O=C1c2ccccc2C(=O)c2c(Nc3ccc(CCO)cc3)ccc(O)c21	nt	-5	-1	-4	-2	nt	nt	nt
CC(C)CCNC(=S)Nc1ccc(Br)cc1	0.59	8	11*	11	9	4	5	12
SMILES	E coli growth-1	E coli growth-2	phage Ecoli inh	Tat transport	AddAB inh	RecBCD conf	Ecoli viability	AddAB phage OD
CC(=NNC(=S)Nc1cccc(C)c1)c1ccccn1	nt	nt	14*	1	nt	16*	15	21
O=C(NN=Cc1cc(Br)ccc1O)C(=O)Nc1ccccc1OC(F)(F)C(F)F	0.74	nt	nt	nt	nt	nt	nt	nt
C=CCC(CC(=O)N(CCO)Cc1ccccc1)C(=O)NCCOC(=O)C(CC=C)Cc1ccc(F)cc1 (configuration not stated)	0.71	nt	nt	nt	nt	nt	nt	nt
O=C(O)COc1c(Cl)cc(C=C2NC(=O)NC2=O)cc1Br	0.71	nt	nt	nt	nt	nt	nt	nt
O=c1[nH]nnc2c1ncn2C1OC(CO)C(O)C1O (configuration not stated)	nt	nt	16*	nt	nt	23*	17	28*
O=C(N/N=C/c1ccc([N+](=O)[O-])o1)c1ccc2c(c1)OCO2	nt	nt	11*	-15	nt	12*	12	103*
COc1ccc(C=O)cc1C1=CC(=O)CC(c2ccc(Cl)cc2)C1 (configuration not stated)	0.6	nt	nt	nt	nt	nt	nt	nt
O=Nc1c(-c2cccc([N+](=O)[O-])c2)nc2ncccn12	nt	2	16*	nt	5	72*	77*	100*
Cc1nnc(SCC2=C(C(=O)O)N3C(=O)C(NC(=O)Cc4ccccc4)C3SC2)s1 (configuration not stated)	0.6	-1	2	8	2	nt	nt	nt
CN(C)C(=O)N1CCC(C(=O)NCc2ccc(F)cc2)CC1	0.73	-1	46*	-7	1	-3	-2	-2
O=C(Nc1nnc(N2CCCCCC2)s1)c1cc(-c2ccc(Br)cc2)on1	0.76	3	1	9	1	nt	nt	nt
Cc1ccc(-c2nc3ccc(Cl)cc3c(=O)n2O)cc1	0.66	7	11*	-6	4	5	7	10
CC1CN(N=Cc2ccc([N+](=O)[O-])o2)C(=N)O1 (configuration not stated)	0.065*	nt	46*	12	nt	85*	102*	103*
Cc1cccc(CN2C[C@]34CCC(CC3S2(=O)=O)O4)c1 (some centres not stated)	0.7	nt	nt	nt	nt	nt	nt	nt
CCCCCCn1ccc(=N)cc1	0.77	-1	1	3	4	nt	nt	nt
COc1ccc(Cl)cc1NS(=O)(=O)c1c(C)nc2sccn2c1=O	0.75	-1	3	4	3	nt	nt	nt
Cn1c(SCC=Cc2ccccc2)nnc1-c1cnccn1	0.67	nt	nt	nt	nt	nt	nt	nt
Cc1ccc(S(=O)(=O)Nc2cc(Cl)c(O)c3ncccc23)cc1	nt	11*	12*	-1	11	5	9	9
S=C1NCC(Cc2ccccc2)N1CCc1cccc2ccccc12 (configuration not stated)	0.7	nt	nt	nt	nt	nt	nt	nt
Cc1cnc(C=NNC(N)=S)c2cccc(N)c12	nt	nt	2	1	nt	nt	nt	nt
O=C(CSc1nc2ncc(Cl)cc2[nH]1)Nc1cccc(F)c1	0.61	5	12*	7	6	7	8	3
